The source of these data is ChEMBL document CHEMBL4513216, “Probing the Open Global Health Chemical Diversity Library for Multistage-Active Starting Points for Next-Generation Antimalarials” (ACS Infect Dis, 2020).

The campaign covered roughly 69,000 compounds. About 8,600 (12%) showed an effect of 50% or more. Shown is part of a subset that was picked to be rich in strong results.

This experiment has as its system Plasmodium berghei. The experiment is described as follows: Screen against P. berghei liver stage (PbLuc), transformed with Luciferase, at 10uM. Particulars: tested at 10 uM. The class given is functional, HepG2.
In the case of `CCc1ncc2c(n1)CN(Cc1cccc(OCC(N)=O)c1)CC2`, the INHIBITION is reported as 0.914%.

As to `Fc1ccc(CCC2CCCN(Cc3c[nH]cn3)C2)c(F)c1` (stereo not drawn), the INHIBITION came out at 71.2%.

As for `COc1ccc(-n2cc(CNC(=O)c3cc[nH]n3)nn2)cc1`, the INHIBITION worked out at -120%.

As for `O=C(NCCCN1CCOCC1)c1ccc(-n2ccc3ccccc32)s1`, the INHIBITION turned out to be 29.3%.

For `FC(F)(F)C1CCCn2c(CNCc3ccco3)nnc21` (stereo not drawn), the INHIBITION is reported as 45.3%.

Turning to `O=C([C@H]1C[C@H]2OCC[C@H]2N(Cc2ccoc2)C1)N1CCCCO1`, the INHIBITION is given as 88.2%.

Regarding `Cn1nccc1C(=O)NCCN1CCC(O)(c2ccc(F)cc2)CC1`, the INHIBITION is listed as 14.65%.

For the compound `Cc1cnc(C)c(N2CCC3(CCCN(C4CCOCC4)C3=O)C2)n1` (stereo not drawn), the INHIBITION stood at -30%.

As to `Cc1cc(C[C@@H]2CCC[C@H]2NCc2cccc(F)c2F)on1`, the INHIBITION amounted to 15.9%.

For `CCN1CCCc2cc(CN3CCc4nc(C)[nH]c(=O)c4C3)ccc21`, the INHIBITION is 15.1%.

For `CC(C)N(CC(C)(C)O)C(=O)NC1CC1`, the INHIBITION is on record as 23.5%.

With `CC(Nc1nccc(CCC(F)(F)F)n1)c1nc(-c2ccncc2)no1` (stereo not drawn), the INHIBITION is reported as 50.4%.

`CN(Cc1ccccc1OC(F)(F)F)C(=O)C1CCCN(C(N)=O)C1` (stereo not drawn): the INHIBITION is -116%.

In the case of `CC(C)(NC(=O)c1ccc(-c2ccccc2F)s1)C(N)=O`, the INHIBITION was determined as -29%.

Regarding `Cc1nc(N(C)C)ncc1C(=O)N[C@H]1Cc2ccccc2[C@@H]1N`, the INHIBITION is recorded as 2.7%.

On to `COc1ccccc1CCN1CCCC(CN(C)Cc2cc(C)n[nH]2)C1` (stereo not drawn), for which the INHIBITION turned out to be 36.8%.

Regarding `CCN(Cc1c(F)cccc1Cl)c1cc(C2CCNCC2)nc(C)n1`, the INHIBITION came to 39.6%.

For `COc1cc(OC)c(C2SCC(=O)Nc3n[nH]cc32)cc1OC` (stereo not drawn), the INHIBITION came out at 26.8%.

Consider `CC(C)c1nccn1C1CCCN(C(=O)c2ccnc(N(C)C)c2)C1` (stereo not drawn), for which the INHIBITION is 42.9%.

In the case of `Cc1ccc(OCCN(C)C(=O)CCCN2CCCC2=O)c(C)c1`, the INHIBITION was determined as -12.6%.

`Cc1oncc1C(=O)N1CC[C@H]2[C@H](C[C@@H](CN(C)C)N2CC2CC2)C1`: the INHIBITION is listed as 33.5%.

For the compound `CSCCC(NC(N)=O)C(=O)NCc1cnn(-c2ccccc2)c1` (stereo not drawn), the INHIBITION amounted to 29.8%.

Turning to `CNc1cncc(C2CCCN2C(=O)c2ccc3nc(C)[nH]c3c2)n1` (stereo not drawn), the INHIBITION is recorded as 2.6%.

For the compound `CCOCCN1CCN(CC(O)c2ccc(F)cc2)CC1` (stereo not drawn), the INHIBITION was found to be 37.9%.

With `Cn1cc(N2C[C@@H]3CN(S(=O)(=O)C4CC4)C[C@@H]3C2=O)cn1`, the INHIBITION was determined as 9.79%.

Take `CC(=O)NC1CCCN(Cc2ccc(-n3ccnc3)cc2)C1` (stereo not drawn): the INHIBITION stood at 65.6%.

`CC(C)Cn1nc(-c2ccc(C(=O)O)cc2)cc1-c1ccc(F)cc1`: the INHIBITION stood at 54.3%.

`Cc1c(CS(C)(=O)=O)cccc1NCC1CCCCC1`: the INHIBITION stood at -0.514%.

In the case of `O=S(=O)(c1cncc(F)c1)N1CCC2(CCCCC2)C1`, the INHIBITION came to 19.3%.

As to `O=C1CCCCN1CCC(=O)N1CCCCC1c1ccc(F)cc1` (stereo not drawn), the INHIBITION turned out to be 53.6%.

With `COCCN1C2(CCN(C(=O)c3cccs3)C2)c2ccccc2S1(=O)=O` (stereo not drawn), the INHIBITION is on record as 8.03%.

As to `O[C@@H]1CN(Cc2ccc(F)cc2)CC[C@H]1NCc1ccccn1`, the INHIBITION is reported as 28.55%.

Consider `CCc1nc(CCNC(=O)Nc2cc(C(N)=O)ccc2OC)cs1`, for which the INHIBITION is recorded as -10.8%.

As to `CSc1nc(N)cc(N2C[C@H]3CC[C@@H](C2)N(Cc2cscn2)C3=O)n1`, the INHIBITION is 9.4%.

On to `O=C(Nc1cccnc1)[C@H]1CO[C@H]2CCN(c3ncc(F)cn3)C[C@H]2C1`, for which the INHIBITION is on record as 25.4%.

As to `CCc1nccn1C1CCCN(C(=O)c2cnn3cccnc23)C1` (stereo not drawn), the INHIBITION came to 55.4%.

For the compound `N#CCCN(C(=O)CN1CCCC1c1ccccc1Cl)c1ccccc1` (stereo not drawn), the INHIBITION is on record as 67.1%.

`Cc1[nH]ncc1CCCNC(=O)Nc1ccc2c(c1)OC1(CCCC1)O2`: the INHIBITION was 70.3%.

As for `Cc1cc(-c2cnn(CCNC(=O)c3cc[nH]n3)c2C2CC2)on1`, the INHIBITION was 18.9%.

Turning to `CCn1ncc(CN2CCC(O)(Cn3ccc4ncccc43)CC2)c1C`, the INHIBITION is listed as 19.6%.

As to `Oc1cc(-c2nccs2)nc(C2CCN(Cc3cccs3)CC2)n1`, the INHIBITION is on record as 2.55%.

With `Cc1nn(C)c(N(C)C)c1CNCC(O)COc1ccc(F)cc1` (stereo not drawn), the INHIBITION was 0%.

Regarding `CC(C)c1nc(C2CCCN(C(=O)c3nccn4ccnc34)C2)no1` (stereo not drawn), the INHIBITION is on record as 9.64%.

`O=C1CC2(CCN(Cc3ccsc3)C2)CN1c1ccc2c(c1)OCO2` (stereo not drawn): the INHIBITION stood at 55.5%.

As for `NC(=O)N1CCCN(CC(=O)NCCc2c(F)cccc2F)CC1`, the INHIBITION is given as -52.1%.

As for `Nc1nc(CCCNC(=O)c2ccc(C3CCCNC3)cc2)cs1` (stereo not drawn), the INHIBITION is listed as -3.58%.

`Cc1noc(C)c1Cc1nc(C2CC2)no1`: the INHIBITION was found to be 14.6%.

Turning to `Cc1cc(C(=O)NC2CCC3(CCC(=O)N3)CC2)no1` (stereo not drawn), the INHIBITION came to -20.8%.

Take `CC(C)(CO)Nc1c(NCc2ccccc2)c(=O)c1=O`: the INHIBITION was determined as 17.7%.

As to `CC(Cn1ccnc1)NC(=O)N(C)Cc1ccc2c(c1)OCCO2` (stereo not drawn), the INHIBITION was 36.1%.

`CC(Cn1cc(Br)cn1)C(=O)Nc1ccc(Br)cn1` (stereo not drawn): the INHIBITION was 81%.

Turning to `CCC(=O)N1CC[C@H]2[C@H](C[C@@H](CN3CCCC3)N2c2nccs2)C1`, the INHIBITION amounted to -0.284%.

With `Cc1cnccc1CN(C)C(=O)c1cccc(CCC(C)(C)O)c1`, the INHIBITION came to -2.39%.

Consider `c1csc(CN2CCC3(CCOCC3COCC3CC3)CC2)n1` (stereo not drawn), for which the INHIBITION stood at -18.2%.

For `O=C(NCc1ccccc1)[C@H]1C[C@H]2CN(S(=O)(=O)C3CC3)C[C@@H]1O2`, the INHIBITION worked out at 31.8%.

Turning to `Cc1cc(NCCNc2cccnc2)nc(N)n1`, the INHIBITION is 36.8%.

Regarding `CC(C)Nc1ncnc2c1CCN(C(=O)NCc1cccc(F)c1)CC2`, the INHIBITION amounted to 51.2%.

As for `COc1cccc(C2c3c(n[nH]c3C)N=C3COC(=O)C32)c1O` (stereo not drawn), the INHIBITION is given as 48%.
